In PubChem BioAssay (Tox21) one finds Potency data, which are given here for seven molecules.

A short description of assay [1]: Nuclear factor erythroid 2-related factor 2/antioxidant responsive element (Nrf2/ARE) small molecule agonists: luciferase reporter gene qHTS assay in human keratinocytes (AID 1919969). Note: nearly all actives have a fitted effect of over 35% in size. Note: potency is the fitted concentration of half-maximal effect.
Assay [2] concerns the target Gonadotropin-releasing hormone receptor (Homo sapiens) (UniProt P30968). The experiment in a line: Human gonadotropin-releasing hormone receptor (GnRHR) small molecule agonists, calcium flux assay in GnRHR-HEK293 cells (AID 1920063). Note: nearly all actives have a fitted effect of over 35% in size. The gist of the method:
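Compounds dissolved in DMSO are pin-transferred onto dye-loaded GnRHR-HEK293 cells, which were seeded 18 h before at 37 C/5% CO2. Calcium signal is read as fluorescence intensity at 1 s intervals for 3 min.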
(In general: Calcium assays in cells follow changes in intracellular calcium, usually with a dye or a luminescent sensor.)

For assay [3], the target named is KiSS-1 receptor (Homo sapiens) (UniProt Q969F8). The experiment in a line: Human kisspeptin (KISS1R) small molecule agonists, calcium flux assay in KISS1R-HEK293 cells (AID 1920064; active = well fitted activation curve with a large enough effect in the repeat runs). The procedure, abridged: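 Cell line: HEK293, stable human KISS1R. Dye loading 1 h at 37 C after 18 h culture. Read: kinetic fluorescence, 480/540 nm, 3 min at 1 s intervals.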
Chain of KiSS-1 receptor (Homo sapiens) (Q969F8 whole entry, looked up): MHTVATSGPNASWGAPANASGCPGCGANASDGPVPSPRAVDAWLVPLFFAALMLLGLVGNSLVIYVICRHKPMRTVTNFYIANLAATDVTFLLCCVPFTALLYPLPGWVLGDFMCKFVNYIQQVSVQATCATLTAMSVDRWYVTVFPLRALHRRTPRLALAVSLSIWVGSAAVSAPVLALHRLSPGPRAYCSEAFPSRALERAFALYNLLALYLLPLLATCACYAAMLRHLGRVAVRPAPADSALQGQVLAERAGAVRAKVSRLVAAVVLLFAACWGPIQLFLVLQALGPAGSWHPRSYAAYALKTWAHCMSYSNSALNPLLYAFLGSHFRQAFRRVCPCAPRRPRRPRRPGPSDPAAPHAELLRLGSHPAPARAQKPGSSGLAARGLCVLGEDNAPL
A short description of assay [4]: G protein-coupled receptor (GPCR) small molecule agonists, calcium flux assay: HEK293 wild type cell line counter screen (AID 1920065). The procedure, abridged: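 Tox21 10K compounds, 15 concentrations each in triplicate, pin-transferred in DMSO onto dye-loaded cells; kinetic read at 480/540 nm for 3 min, 1 s intervals.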
Assay [5] is described as follows: p53 small molecule agonists, cell-based qHTS assay with human liver microsomes (AID 1963577).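 Note: p53 response element beta-lactamase reporter cells with liver microsomes plus NADPH.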 The procedure, abridged:
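Metabolically competent format: test substances, human liver microsomes and NADPH (both 0.5 mg/mL final) incubated with p53RE-bla cells 16 h at 37 C. Beta-lactamase reporter signal then quantified by fluorescence.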

A short description of assay [6]: p53 small molecule agonists, cell-based qHTS assay with rat liver microsomes (AID 1963578). The procedure, abridged: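 Each plate received p53RE-bla cells, then compound, then rat liver microsomes and NADPH (both 0.5 mg/mL final). Plates were held 16 h at 37 C, and beta-lactamase activity was detected with LiveBLAzer over 2 h.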
For orientation: In qHTS, concentration-response curves come from the screen itself.

Assay [7] is described as follows: p53 small molecule agonists, cell-based qHTS assay with human liver microsomes: qHTS cell viability counter screen (AID 1963579). Note: nearly all actives have a fitted effect of over 45% in size. Note: potency is the fitted concentration of half-maximal effect. The gist of the method:
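Tox21 library compounds, delivered from DMSO stocks, were tested on p53RE-bla cells together with 0.5 mg/mL human liver microsomes and 0.5 mg/mL NADPH (final) over 16 h at 37 C; CellTiter-Glo luminescence served as the cytotoxicity measure.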

Assay [8] in a line: p53 small molecule agonists, cell-based qHTS assay with rat liver microsomes: qHTS cell viability counter screen (AID 1963580). Note: nearly all actives have a fitted effect of over 45% in size. The procedure, abridged:
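Cytotoxicity counter screen: intracellular ATP read by CellTiter-Glo luminescence in the p53 reporter wells. HCT-116 p53RE-bla cells were treated for 16 h at 37 C alongside rat liver microsomes and NADPH, each 0.5 mg/mL final.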

The target of assay [9] is 5-hydroxytryptamine receptor 2A (Homo sapiens) (UniProt P28223). The experiment in a line: 5-hydroxytryptamine receptor 2A (HTR2A) small molecule agonists, cell-based qHTS assay (AID 1963587). Note: nearly all actives have a fitted effect of over 30% in size. Note: potency is the fitted concentration of half-maximal effect. The procedure, abridged:
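Kinetic calcium-flux fluorescence (2 min, 1 sec intervals) after compound addition in agonist mode. HTR2A-CHO cells were cultured 18 h, then dye-loaded 1 h at 37 C.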

The target of assay [10] is Muscarinic acetylcholine receptor M1 (Homo sapiens) (UniProt P11229). Description: Cholinergic receptor muscarinic 1 (CHRM1) small molecule antagonists, cell-based qHTS assay (AID 1963588). Note: nearly all actives have a fitted effect of over 40% in size. The gist of the method:
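Compounds were tested at 15 concentrations in three independent runs. Dye-loaded CHRM1-CHO cells were exposed 5 min at room temperature before stimulation by acetylcholine added at 50nM. Intracellular calcium was read kinetically on FDSS for 3 min.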

Assay [11] shares this target. The experiment in a line: Cholinergic receptor muscarinic 1 (CHRM1) small molecule agonists, cell-based qHTS assay (AID 1963589). Note: nearly all actives have a fitted effect of over 35% in size. The procedure, abridged:
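Homogeneous fluorescence calcium flux, agonist mode. Human M1-expressing CHO cells; compound dosed at 15 concentrations, three independent runs; signal sampled every 1 sec.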

Assay [12] can be described thus: cAMP Responsive Elements (CRE) small molecule agonists, cell-based qHTS assay (AID 1963590). The procedure, abridged:
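HEK 293T cells stably bearing CRE-bla were plated at 2,000 cells per well and rested 18 h. Compounds, positive controls or DMSO were added for 3 h at 37 C. LiveBLAzer B/G substrate was then loaded for 2 h at room temperature.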

Assay [13] can be described thus: cAMP Responsive Elements (CRE) small molecule antagonists, cell-based qHTS assay (AID 1963591; active = well fitted inhibition curve with a large enough effect in the signal ratio in the repeat runs, not every such curve was filed as active; the % refers to the signal ratio). The procedure, abridged: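 First, CRE-bla HEK293T cells settled 18 h at 37 C. Next, compound and 0.25 uM final NKH477 were applied for 3 h. Last, LiveBLAzer B/G substrate was loaded for 2 h at room temperature.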
A short description of assay [14]: p53 small molecule agonists, cell-based qHTS assay: qHTS cell viability counter screen (AID 1963581). Note: nearly all actives have a fitted effect of over 45% in size. The procedure, abridged: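 ATP content measured by luminescence in HCT-116 p53RE-bla cells treated 16 h at 37 C, same wells as the reporter screen.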
The nature of assay [15]: p53 small molecule agonists, cell-based qHTS assay (AID 1963582; active = well fitted activation curve with a large enough effect in the signal ratio in the repeat runs, not every such curve was filed as active; the % refers to the signal ratio). The procedure, abridged:
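16 h compound exposure (37 C) of p53 response element–bla cells, preceded by 5 h recovery at 37 C/5% CO2; read-out via LiveBLAzer B/G FRET substrate, 2 h RT, fluorescence intensity.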

Assay [16] has as its target 5-hydroxytryptamine receptor 2A (Homo sapiens) (UniProt P28223). The experiment in a line: 5-hydroxytryptamine receptor 2A (HTR2A) small molecule antagonists, cell-based qHTS assay (AID 1963586). Note: nearly all actives have a fitted effect of over 45% in size. The gist of the method: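 CHO cells stably expressing human HTR2A were plated for 18 h at 37 C, then loaded with calcium dye for 1 h. Compounds were preincubated 5 min at room temperature before DOI (4 nM solution) was added. Kinetic fluorescence was read for 3 min.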

For assay [17], the target named is D(2) dopamine receptor (Homo sapiens) (UniProt P14416). The experiment in a line: Dopamine D2 receptor (DRD2) small molecule agonists, cell-based qHTS assay (AID 1963594). Note: nearly all actives have a fitted effect of over 35% in size. Note: potency is the fitted concentration of half-maximal effect. The gist of the method:
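cAMP accumulation in DRD2-HEK293 cells measured by HTRF after 1 h detection; compounds added 10 min before NKH477 (200nM […]) forskolin-analogue stimulation, 30 min at room temperature, with Ro20-1724 present at 0.1 mM final.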

Assay [18] has as its target Beta-2 adrenergic receptor (Homo sapiens) (UniProt P07550). Description: Adrenergic beta2 receptor (ADRB2) small molecule antagonists, cell-based qHTS assay (AID 1963592). Note: series mostly up to about 92 µM; nearly all actives have a fitted effect of over 50% in size. The procedure, abridged:
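Assay format: CHO-ADRB2 cells, 18-20hr seeding at 37C/5% CO2, then compound plus 1nM isoproterenol agonist mix for 0.5hr RT. Homogeneous time-resolved fluorescence cAMP detection after 1hr, expressed as 665/615 nm ratio.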

The target of assay [19] is D(2) dopamine receptor (Homo sapiens) (UniProt P14416). Description: Dopamine D2 receptor (DRD2) small molecule antagonists, cell-based qHTS assay (AID 1963595; active = well fitted inhibition curve with a large enough effect in the signal ratio in the repeat runs, with a control signal flat; the % refers to the signal ratio). The gist of the method: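 Human DRD2 antagonist qHTS measuring cAMP by HTRF. The cells are exposed to compound for 10 min, then to NKH477 (200 nM) and quinpirole (12 nM) for 30 min at RT, with Ro20-1724 (0.1 mM) present throughout.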
Chain of D(2) dopamine receptor (Homo sapiens) (P14416 whole entry, looked up): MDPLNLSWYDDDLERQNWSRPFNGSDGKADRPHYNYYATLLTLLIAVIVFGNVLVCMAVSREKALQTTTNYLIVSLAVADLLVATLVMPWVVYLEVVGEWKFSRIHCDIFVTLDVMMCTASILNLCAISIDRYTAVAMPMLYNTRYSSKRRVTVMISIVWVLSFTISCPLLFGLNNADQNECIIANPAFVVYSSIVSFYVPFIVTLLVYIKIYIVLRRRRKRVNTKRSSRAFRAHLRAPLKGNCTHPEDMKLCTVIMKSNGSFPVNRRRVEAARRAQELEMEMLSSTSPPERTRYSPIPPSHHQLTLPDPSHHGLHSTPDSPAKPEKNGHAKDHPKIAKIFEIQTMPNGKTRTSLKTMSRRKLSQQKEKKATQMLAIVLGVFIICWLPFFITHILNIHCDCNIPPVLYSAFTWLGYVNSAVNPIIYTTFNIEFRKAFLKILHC

The target in assay [20] is Beta-2 adrenergic receptor (Homo sapiens) (UniProt P07550). The experiment in a line: Adrenergic beta2 receptor (ADRB2) small molecule agonists, cell-based qHTS assay (AID 1963593).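 Note: CHO cells stably overexpressing human ADRB2.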 The gist of the method:
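CHO cells stably over-expressing ADRB2 were plated overnight at 37C, then dosed with compounds plus a stimulation mix containing 100uM IBMX and 25uM Ro-20-1724 for 0.5hr at room temperature. cAMP was measured by HTRF competition, 1hr.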

Values without a mark were called inactive. Results filed as inconclusive are left out. The source made the active and inactive calls. Unless noted, calls come from the whole dose curve.

Chain of Gonadotropin-releasing hormone receptor (Homo sapiens) (P30968 whole entry, looked up): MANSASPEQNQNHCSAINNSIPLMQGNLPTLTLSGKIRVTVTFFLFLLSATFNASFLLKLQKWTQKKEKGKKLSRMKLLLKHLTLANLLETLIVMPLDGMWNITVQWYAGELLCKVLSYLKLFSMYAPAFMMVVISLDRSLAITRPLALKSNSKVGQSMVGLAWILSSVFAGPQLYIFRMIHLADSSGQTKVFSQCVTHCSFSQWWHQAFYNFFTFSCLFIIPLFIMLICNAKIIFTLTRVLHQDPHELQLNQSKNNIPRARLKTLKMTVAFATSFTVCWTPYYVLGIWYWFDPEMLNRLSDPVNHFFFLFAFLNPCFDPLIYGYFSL
Chain of Muscarinic acetylcholine receptor M1 (Homo sapiens) (P11229 whole entry, looked up): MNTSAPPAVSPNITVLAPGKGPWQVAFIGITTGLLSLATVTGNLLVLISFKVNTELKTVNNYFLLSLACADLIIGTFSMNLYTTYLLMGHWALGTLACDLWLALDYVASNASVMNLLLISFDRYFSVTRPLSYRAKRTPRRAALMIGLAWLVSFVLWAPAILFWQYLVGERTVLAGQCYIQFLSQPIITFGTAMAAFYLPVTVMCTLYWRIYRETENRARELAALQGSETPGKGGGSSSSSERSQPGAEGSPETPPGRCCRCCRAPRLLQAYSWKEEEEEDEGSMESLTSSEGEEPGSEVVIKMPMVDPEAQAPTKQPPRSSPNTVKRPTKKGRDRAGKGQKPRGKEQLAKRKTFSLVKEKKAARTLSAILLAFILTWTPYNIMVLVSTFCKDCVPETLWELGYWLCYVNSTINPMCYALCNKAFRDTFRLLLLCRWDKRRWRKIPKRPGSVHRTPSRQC
Chain of Beta-2 adrenergic receptor (Homo sapiens) (P07550 whole entry, looked up): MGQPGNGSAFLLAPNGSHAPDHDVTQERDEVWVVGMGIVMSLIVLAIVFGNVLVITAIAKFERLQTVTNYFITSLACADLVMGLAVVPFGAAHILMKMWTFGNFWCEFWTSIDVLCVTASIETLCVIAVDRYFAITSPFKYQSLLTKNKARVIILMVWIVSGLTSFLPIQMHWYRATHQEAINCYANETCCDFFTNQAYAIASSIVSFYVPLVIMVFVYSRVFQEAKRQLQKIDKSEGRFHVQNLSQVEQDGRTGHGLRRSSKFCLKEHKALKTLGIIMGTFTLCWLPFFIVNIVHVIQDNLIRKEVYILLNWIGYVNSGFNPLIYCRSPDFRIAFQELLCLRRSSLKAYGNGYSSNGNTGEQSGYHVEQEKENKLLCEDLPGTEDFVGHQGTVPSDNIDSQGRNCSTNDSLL
Chain of 5-hydroxytryptamine receptor 2A (Homo sapiens) (P28223 whole entry, looked up): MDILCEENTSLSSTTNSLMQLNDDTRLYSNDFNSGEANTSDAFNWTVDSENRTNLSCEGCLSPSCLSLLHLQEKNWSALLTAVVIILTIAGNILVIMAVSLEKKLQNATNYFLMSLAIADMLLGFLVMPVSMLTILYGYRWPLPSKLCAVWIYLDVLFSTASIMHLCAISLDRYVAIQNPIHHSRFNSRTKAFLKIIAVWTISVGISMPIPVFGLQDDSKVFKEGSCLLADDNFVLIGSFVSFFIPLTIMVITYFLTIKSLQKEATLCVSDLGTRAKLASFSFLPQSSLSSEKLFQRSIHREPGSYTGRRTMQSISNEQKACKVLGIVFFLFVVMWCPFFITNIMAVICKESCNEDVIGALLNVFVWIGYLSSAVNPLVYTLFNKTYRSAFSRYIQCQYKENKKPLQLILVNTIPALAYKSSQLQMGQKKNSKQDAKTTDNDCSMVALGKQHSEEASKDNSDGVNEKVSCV

As for `Oc1cccc(-c2c3nc(c(-c4cccc(O)c4)c4ccc([nH]4)c(-c4cccc(O)c4)c4nc(c(-c5cccc(O)c5)c5ccc2[nH]5)CC4)C=C3)c1`, the Potency entry in assay [1], in assay [2], in [3], in [4], in assay [5] and in assay [6] was “inactive” in each case. The Potency entry in assay [7], in assay [8], in assay [9], in assay [10], in assay [11] and in assay [12] was “inactive” throughout. For the same molecule, the Potency result in assay [13] was “inactive”.
In the case of `Nc1ccc(O)c(N)c1`, the Potency entry in assay [1], in assay [2], in assay [3], in assay [4], in assay [5] and in assay [6] was “inactive” each time. Also, the Potency entry in assay [7], in assay [14], in assay [15], in assay [16], in assay [9] and in [10] was “inactive” in each case. The Potency result in assay [11], in assay [12], in [13] and in assay [17] was “inactive” in each case.
As to `Cc1oc2c(NC(=O)c3c(Cl)cccc3Cl)cccc2c1C(C)(C)O`, the Potency result in [1], in [2], in assay [3], in [4], in assay [5] and in [6] was “inactive” each time. The Potency result in assay [7], in assay [8], in [15], in assay [16], in assay [9] and in assay [10] was “inactive” in each case. Also, the Potency result in assay [11], in [12], in [13], in assay [18], in [17] and in assay [19] was “inactive” each time.
As for `CC(=O)CC(=O)c1ccccc1`, the Potency in assay [1] is 54.8 µM (active). The Potency result in [2], in assay [3], in assay [4], in [5], in assay [6] and in assay [7] was “inactive” each time. The Potency result in [8], in assay [16], in assay [9], in [10], in assay [11] and in assay [13] was “inactive” throughout. Also, the Potency result in assay [18], in assay [17] and in assay [19] was “inactive” in each case.
Consider `Cc1c(C(=O)NN2CCCCC2)nn(-c2ccc(Cl)cc2Cl)c1-c1ccc(Cl)cc1`, for which the Potency result in assay [1], in assay [2], in [3], in [4], in assay [5] and in [6] was “inactive” each time. Further, the Potency entry in assay [7], in [8], in assay [14], in assay [16], in assay [9] and in assay [10] was “inactive” throughout. Also, the Potency entry in [11], in assay [12], in assay [13], in [17] and in assay [19] was “inactive” each time.
As for `COC(=O)[C@@H](N)Cc1ccc(O)c(O)c1`, the Potency entry in assay [1], in [2], in [3], in [4], in assay [5] and in assay [6] was “inactive” in each case. For the same molecule, the Potency entry in [7], in assay [14], in assay [15], in [10], in assay [12] and in [18] was “inactive” each time. In assay [20], the Potency result was “inactive”. Also, in assay [17], the Potency is 26.6 µM (active).
As for `CC(O)(c1ccc(Cl)cc1)c1ccc(Cl)cc1`, the Potency entry in assay [1], in assay [2], in assay [3], in assay [4], in assay [5] and in [6] was “inactive” each time. The Potency entry in [14], in assay [15], in [10], in assay [11], in assay [17] and in assay [19] was “inactive” throughout. The Potency is 45.8 µM (active) in assay [7] and 49 µM (active) in [9].
